In experiment [1] the test system is TRPC4 beta (transient receptor potential cation channel C4), mouse. Nature of the experiment: activators of mouse TRPC4 channel, confirmation, cell-based, Fluo4 calcium, HEK293 TRPC4beta/mu-opioid, duplicates, 10 µM (AID 2426;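 active = fluorescence ratio normalized to control raised more than 50% in primary screen plus both repeat runs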). The conditions noted are these: Fluo4 calcium fluorescence, at 10 µM; hits give high values.
The subject of experiment [2] is transient receptor potential cation channel C4 beta (TRPC4), mouse. Nature of the experiment: activators of mouse TRPC4 channel, confirmation, cell-based, second round, Fluo4, HEK293 TRPC4beta/mu-opioid, 1 µM (AID 2461;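 active = primary screen active and over 50% activation in each of two duplicate runs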). The conditions noted are these: Fluo4 calcium fluorescence, at 1 µM; hits give high values.
Experiment [3] deals with TRPC4 (transient receptor potential cation channel C4 beta), mouse. The experiment in a line: positive allosteric modulators of mouse TRPC4, confirmation, cell-based, second round, Fluo-4, HEK293 TRPC4beta/mu-opioid, 1 µM (AID 2554;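 active = primary screen hit whose fluorescence ratio, in both repeats, exceeds the weak agonist control mean by 3 SD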). The conditions noted are these: DAMGO EC20, Fluo-4 calcium flux, at 1 µM; hits give high values. On the technique in general: Calcium flux is commonly read through the fluorescence of an indicator in the cells.

Experiment [4] deals with TRPC4 beta (transient receptor potential cation channel C4), mouse. Nature of the experiment: positive allosteric modulators of mouse TRPC4, confirmation, cell-based, Fluo-4, HEK293 TRPC4beta/mu-opioid (AID 2555;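 active = primary screen hit whose calcium fluorescence ratio, in both repeats, exceeds the weak agonist control mean by 3 SD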). To be noted: DAMGO EC20, Fluo-4 calcium flux, at 10 µM; hits give high values.
Experiment [5] concerns the target Short transient receptor potential channel 4 (Mus musculus) (UniProt Q9QUQ5). Nature of the experiment: inhibitors of mouse TRPC4 channel, confirmation, cell-based, Fluo4, HEK293 TRPC4beta/mu-opioid (AID 2636;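 active = calcium signal cut by more than 3 SD below the full-agonist control yet still positive, in both repeats and the earlier primary screen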). To be noted: DAMGO, Fluo4 calcium flux, at 10 µM; hits give high values.
The target is the same in experiment [6]. Nature of the experiment: inhibitors of mouse TRPC4 channel, confirmation, cell-based, second round, Fluo4, HEK293 TRPC4beta/mu-opioid, 1 µM (AID 2637;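 active = calcium signal ratio cut to more than 3 SD under the fully stimulated control mean yet still positive, in both repeats and the primary screen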). The conditions noted are these: Fluo4 calcium flux, DAMGO, at 1 µM; hits give high values.
Experiment [7] has the same target. Nature of the experiment: mouse TRPC4 channel activators, dose response, cell-based, HEK293 TRPC4/mu-opioid, Fluo-4 calcium (AID 434937;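 active = primary screen activator hit with a dose response curve and TRPC4 channel activation at any tested dose; inactive = no activation, no dose response, or not a primary hit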). The conditions noted are these: HEK293 TRPC4 cells, Fluo-4 calcium fluorescence ratio; series mostly up to 20 µM.
The target is the same in experiment [8]. Nature of the experiment: TRPC4 positive allosteric modulators, dose response, cell-based, HEK293 TRPC4/mu-opioid, Fluo-4 calcium, EC20 DAMGO (AID 434941;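 active = earlier screen potentiator hit that boosts the TRPC4 ion channel at some dose, with a dose response; inactive = no potentiation, no dose response, or not a prior hit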;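 also: calcium entry triggered by an EC20 dose of DAMGO at the co-expressed mu-opioid receptor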). To be noted: HEK293 TRPC4/mu-opioid cells, Fluo-4 calcium fluorescence; series mostly up to 20 µM.
For experiment [9] the target is unchanged. The experiment in a line: mouse TRPC4 channel inhibitors, dose response, cell-based, HEK293 TRPC4/mu-opioid, Fluo-4 calcium (AID 434942). To be noted: HEK293 TRPC4/mu-opioid cells, DAMGO-evoked Fluo-4 calcium ratio; series mostly up to 20 µM.
In experiment [10] the target is Short transient receptor potential channel 6 (Mus musculus) (UniProt Q61143). The experiment in a line: inhibition of mouse TRPC6 channel, confirmation, selectivity assay for TRPC4 inhibitor project, cell-based, HEK293, membrane potential dye, duplicate (AID 434948;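 active = active in primary screen and both duplicates, each dropping signal beyond three positive-control SD with fluorescence still positive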). The conditions noted are these: HEK293 TRPC6, membrane potential dye fluorescence, at 10 µM, stimulated with maximal-effect acetylcholine; hits give high values.
Chain of Short transient receptor potential channel 6 (Mus musculus) (Q61143 whole entry, looked up): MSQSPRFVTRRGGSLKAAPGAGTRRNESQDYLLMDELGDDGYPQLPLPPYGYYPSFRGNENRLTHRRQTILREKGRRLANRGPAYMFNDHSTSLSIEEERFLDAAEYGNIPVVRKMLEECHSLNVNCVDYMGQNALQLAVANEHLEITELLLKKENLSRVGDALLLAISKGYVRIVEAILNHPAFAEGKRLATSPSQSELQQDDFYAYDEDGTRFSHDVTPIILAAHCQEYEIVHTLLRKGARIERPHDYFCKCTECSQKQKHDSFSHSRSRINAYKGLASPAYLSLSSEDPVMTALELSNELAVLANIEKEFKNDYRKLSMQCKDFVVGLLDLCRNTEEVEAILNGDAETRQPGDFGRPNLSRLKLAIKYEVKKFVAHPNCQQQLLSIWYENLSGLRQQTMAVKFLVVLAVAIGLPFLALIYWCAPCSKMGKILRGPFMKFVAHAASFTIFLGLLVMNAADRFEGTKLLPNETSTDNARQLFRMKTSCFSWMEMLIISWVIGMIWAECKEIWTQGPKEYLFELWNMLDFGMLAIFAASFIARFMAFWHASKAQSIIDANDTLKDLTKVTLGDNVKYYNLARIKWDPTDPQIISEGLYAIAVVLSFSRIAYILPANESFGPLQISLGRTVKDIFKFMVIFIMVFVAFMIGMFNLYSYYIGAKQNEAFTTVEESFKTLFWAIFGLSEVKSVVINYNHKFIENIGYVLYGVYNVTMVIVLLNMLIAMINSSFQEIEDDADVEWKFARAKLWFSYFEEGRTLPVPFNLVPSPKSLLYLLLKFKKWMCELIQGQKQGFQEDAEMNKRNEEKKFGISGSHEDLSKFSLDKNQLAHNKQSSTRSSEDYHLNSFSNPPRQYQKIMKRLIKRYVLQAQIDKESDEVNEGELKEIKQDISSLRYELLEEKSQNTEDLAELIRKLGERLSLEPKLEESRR

For experiment [11] the target is unchanged. The experiment in a line: activation of mouse TRPC6 channel, confirmation, selectivity assay for TRPC4 activator project, cell-based, HEK293, membrane potential dye, duplicate (AID 434950;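 active = membrane potential signal rise above negative control mean plus 3 SD in both duplicates, also active in the earlier TRPC4 screen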;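 as to activation: 0% = buffer only wells and 100% = acetylcholine maximal-effect wells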). To be noted: HEK293 TRPC6, membrane potential fluorescence, at 10 µM; hits give high values.
For experiment [12] the target is unchanged. Nature of the experiment: TRPC6 potentiation by TRPC4 potentiator hits, confirmation, selectivity assay for TRPC4 potentiator project, HEK293 cells, membrane potential dye, duplicate (AID 434952;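 active = compound raising the membrane signal above positive-control mean plus 3 SD in both repeats, and a primary screen hit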). The conditions noted are these: HEK293 TRPC6, membrane potential dye fluorescence, at 10 µM, maximal acetylcholine added after compound; hits give high values.
The target of experiment [13] is Short transient receptor potential channel 4 (Mus musculus) (UniProt Q9QUQ5). Nature of the experiment: calcium flux activators in TRPC4/5HT1a cells, counter-screen for TRPC4 activator project, cell-based, second counter screen, HEK293 TRPC4/5HT1a, Fluo-4 (AID 434977;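 active = calcium signal rise above buffer-control mean plus 5 SD in both duplicates, and also a hit in the primary screen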). To be noted: Fluo-4 calcium flux, at 10 µM; hits give high values.
Chain of Short transient receptor potential channel 4 (Mus musculus) (Q9QUQ5 whole entry, looked up): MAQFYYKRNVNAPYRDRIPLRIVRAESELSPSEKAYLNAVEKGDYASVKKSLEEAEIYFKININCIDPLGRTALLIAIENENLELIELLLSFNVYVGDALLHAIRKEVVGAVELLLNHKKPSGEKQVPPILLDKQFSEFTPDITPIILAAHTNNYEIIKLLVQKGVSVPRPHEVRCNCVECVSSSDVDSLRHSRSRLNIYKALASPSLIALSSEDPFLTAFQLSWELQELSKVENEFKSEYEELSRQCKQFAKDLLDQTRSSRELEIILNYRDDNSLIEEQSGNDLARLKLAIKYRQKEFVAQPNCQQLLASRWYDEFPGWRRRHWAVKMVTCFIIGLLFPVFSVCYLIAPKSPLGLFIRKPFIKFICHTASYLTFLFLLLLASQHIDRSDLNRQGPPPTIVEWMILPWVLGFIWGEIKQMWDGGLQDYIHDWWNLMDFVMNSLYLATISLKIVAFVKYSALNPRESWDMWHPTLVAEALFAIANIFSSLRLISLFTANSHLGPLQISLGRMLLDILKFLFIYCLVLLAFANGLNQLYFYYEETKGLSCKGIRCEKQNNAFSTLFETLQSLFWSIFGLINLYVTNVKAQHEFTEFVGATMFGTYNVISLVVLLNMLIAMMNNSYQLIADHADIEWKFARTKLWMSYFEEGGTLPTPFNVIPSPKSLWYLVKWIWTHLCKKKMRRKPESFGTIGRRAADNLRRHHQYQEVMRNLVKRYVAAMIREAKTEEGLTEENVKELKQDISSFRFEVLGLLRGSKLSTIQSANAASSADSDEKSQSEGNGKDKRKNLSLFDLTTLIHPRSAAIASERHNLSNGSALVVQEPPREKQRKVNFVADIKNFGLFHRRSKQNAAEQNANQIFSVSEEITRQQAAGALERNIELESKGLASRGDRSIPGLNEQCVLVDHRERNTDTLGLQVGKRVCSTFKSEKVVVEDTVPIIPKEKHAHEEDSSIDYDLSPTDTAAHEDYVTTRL
A short description of experiment [14]: calcium flux inhibitors in TRPC4/5HT1a cells, confirmation, counter-screen for TRPC4 inhibitor project, cell-based, second counter screen, HEK293 TRPC4/5HT1a, Fluo-4 (AID 434978;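 active = primary screen active whose calcium signal fell more than 3 SD beyond the full-serotonin control mean in both duplicate plates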;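 as to outcome: serotonin given first at submaximal then at maximal dose after compound preincubation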). To be noted: Fluo-4 calcium flux, at 10 µM, serotonin added to trigger calcium flux; hits give high values.
The test system of experiment [15] is TRPC4 (mouse), co-expressed with 5HT1a in HEK293. Nature of the experiment: calcium flux potentiators in TRPC4/5HT1a cells, confirmation, counter-screen for TRPC4 potentiator project, cell-based, second counter screen, HEK293 TRPC4/5HT1a, Fluo-4 (AID 434979;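 active = signal rise over 3 SD above mean of control wells given weak agonist, in both repeats and first screen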). To be noted: Fluo-4 calcium flux, at 10 µM, serotonin added at its EC20 dose; hits give high values.
The nature of experiment [16]: calcium flux activation in mu-opioid HEK293 cells, confirmation, counter-screen for TRPC4 activator project, cell-based, HEK293 mu-opioid receptor line (AID 449723;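 active = hit in primary screen, with calcium signal over 5 SD above buffer well mean in both duplicates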;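 also: counter screen cells carry the mu-opioid receptor alone and lack TRPC4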). The conditions noted are these: Fluo-4 calcium fluorescence, at 10 µM; hits give high values.
Experiment [17] is described as follows: calcium flux enhancement in mu-opioid HEK293 cells, confirmation, counter-screen for TRPC4 allosteric potentiator project, cell-based, HEK293 mu-opioid receptor line (AID 449724;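 active = calcium signal rise more than 3 SD above the low-dose agonist control mean, in both duplicate plates and the primary screen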;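 also: HEK293 cells carrying mu-opioid receptor only with no TRPC4 channel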). To be noted: Fluo-4 calcium flux, at 10 µM, compound added before EC20 DAMGO stimulus; hits give high values.

SMILES strings stand for the structures. For part of these data: Potency and affinity values are given separately. The source made the active and inactive calls.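 The calls were made as follows, unless noted: active = primary screen inhibitor hit that blocks the TRPC4 channel at some tested dose, yielding a dose curve; inactive = the rest.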

The term inhibition denotes how much of the control response was suppressed.

For the compound `Cc1cccc(OCCn2c(=O)sc3ccccc32)c1`, the outcome in experiment [1], in experiment [2], in [3], in experiment [4], in experiment [5] and in experiment [6] was inactive. The result in experiment [7], in [8], in experiment [9], in [10], in experiment [11] and in experiment [12] was inactive. Moreover, the outcome in experiment [13], in experiment [14], in experiment [15], in [16] and in experiment [17] was inactive.
Regarding `O=S(=O)(NCCSc1nnc(-c2ccco2)n1-c1ccccc1)c1ccccc1`, the result in [1], in [2], in [3], in experiment [4], in experiment [5] and in [6] was inactive. The outcome in experiment [7], in experiment [8], in experiment [9], in [10], in experiment [11] and in experiment [12] was inactive. The result in experiment [13], in [14], in experiment [15], in [16] and in experiment [17] was inactive.
For the compound `Cc1cc2nc(CSc3ccc(Cl)cc3)cc(=O)n2[nH]1`, the outcome in experiment [1], in [2], in [3], in experiment [4], in experiment [5] and in experiment [6] was inactive. In addition, the result in experiment [7], in [8], in [9], in experiment [10], in [11] and in experiment [12] was inactive. Besides, the result in [13], in experiment [14], in [15], in experiment [16] and in experiment [17] was inactive.
Consider `CCCCc1nc(N2CCOCC2)c(C#N)c2c1CCCC2`, for which the outcome in experiment [1], in experiment [2], in experiment [3], in experiment [4], in experiment [5] and in [6] was inactive. The result in [7], in experiment [8], in experiment [9], in [10], in [11] and in experiment [12] was inactive. In addition, the outcome in experiment [13], in experiment [15], in experiment [16] and in experiment [17] was inactive. In addition, in [14], the inhibition is 36.5% (active).
As to `CCOC(=O)c1c(NC(NC(C)=O)C(Cl)(Cl)Cl)sc2c1CCCC2` (stereo not given), the result in experiment [1], in experiment [2], in experiment [3], in [4], in experiment [5] and in [6] was inactive. The result in experiment [7], in experiment [8], in experiment [9], in experiment [10], in [11] and in [12] was inactive. The outcome in experiment [13], in experiment [14], in [16] and in [17] was inactive. The potentiation in [15] was 7.17% (active).
Turning to `OC1(c2ccc(Br)cc2)CN(c2ccccc2)C2=[N+]1CCS2` (stereo not given), the outcome in experiment [1], in experiment [2], in [3], in [4], in [5] and in experiment [6] was inactive. Moreover, the result in experiment [7], in [8], in [9], in experiment [10], in experiment [12] and in [13] was inactive. Further, the result in experiment [14], in experiment [15], in [16] and in experiment [17] was inactive. The activation in [11] was 36.5% (active).
Turning to `CCCCCCc1cc2cc(-c3nnc(-c4ccccc4O)o3)c(=O)oc2cc1O`, the result in [1], in [2], in experiment [3], in experiment [5], in experiment [6] and in experiment [7] was inactive. For the same compound, the outcome in experiment [8], in [9], in experiment [10], in experiment [11], in experiment [12] and in experiment [13] was inactive. Besides, the outcome in experiment [14] and in experiment [16] was inactive. Besides, the potentiation in experiment [4] was 15% (active); in experiment [15] it was 35.3% (active). Also, the activation in [17] is 1460% (active).
Take `CCN1CCN(c2c(Cl)cccc2NC(=O)c2cccs2)CC1`: the outcome in [1], in [2], in experiment [4], in [5], in experiment [6] and in experiment [7] was inactive. Also, the result in experiment [8], in experiment [9], in experiment [10], in [11], in [12] and in experiment [13] was inactive. Moreover, the outcome in experiment [14], in experiment [16] and in [17] was inactive. The potentiation in experiment [3] is 14% (active); in experiment [15], 20.9% (active).
As for `CCOC(=O)c1c(C)n(C)c2ccc(OCC(O)CNCCc3ccccc3)cc12` (stereo not given), the result in [1], in [2], in experiment [3], in experiment [4], in [5] and in [6] was inactive. In addition, the outcome in experiment [7], in experiment [8], in [9], in experiment [10], in experiment [11] and in [12] was inactive. Also, the result in experiment [13], in [14], in [15], in [16] and in experiment [17] was inactive.
Regarding `O=C(Nc1ccc(F)cc1)Nc1cc(S(=O)(=O)N2CCOCC2)ccc1N1CCCC1`, the result in experiment [1], in experiment [2], in [3], in [5], in experiment [6] and in [7] was inactive. Moreover, the result in experiment [8], in [9], in [10], in [11], in [12] and in experiment [13] was inactive. Moreover, the outcome in [14], in experiment [16] and in experiment [17] was inactive. Further, the figures for the potentiation in [4] and in [15] were 53% (active) and 33% (active), respectively.
For `OCCNCc1cc(Br)ccc1OCc1ccccc1`, the result in experiment [1], in [2], in [3], in [4], in experiment [5] and in experiment [6] was inactive. Moreover, the result in [7], in experiment [8], in [9], in experiment [10], in experiment [11] and in experiment [12] was inactive. For the same compound, the result in [13], in experiment [14], in experiment [15], in experiment [16] and in [17] was inactive.
As for `Cc1ccc(NS(=O)(=O)c2ccc(NS(=O)(=O)c3cccs3)cc2)cc1`, the outcome in [1], in experiment [2], in experiment [3], in experiment [4], in [5] and in experiment [6] was inactive. For the same compound, the result in experiment [7], in [8], in experiment [9], in experiment [10], in [11] and in experiment [12] was inactive. In addition, the outcome in experiment [13], in [14], in [16] and in experiment [17] was inactive. In addition, the potentiation in experiment [15] is 15% (active).
In the case of `C=CCOc1ccc(Br)cc1/C=N/O`, the result in experiment [1], in experiment [2], in experiment [3], in experiment [4], in experiment [5] and in experiment [6] was inactive. Also, the result in experiment [7], in experiment [8], in experiment [9], in experiment [10], in experiment [11] and in experiment [12] was inactive. Besides, the outcome in experiment [13], in experiment [14], in [15], in experiment [16] and in experiment [17] was inactive.
With `CC(C)CN(C(=O)COC(=O)COc1ccc2ccccc2c1)c1c(N)n(Cc2ccccc2)c(=O)[nH]c1=O`, the result in experiment [1], in [2], in experiment [3], in [4], in experiment [5] and in experiment [6] was inactive. Moreover, the result in experiment [7], in experiment [8], in experiment [9], in [10], in experiment [11] and in experiment [12] was inactive. Besides, the result in experiment [13], in [14], in [16] and in experiment [17] was inactive. Besides, the potentiation in experiment [15] was 14.7% (active).
Take `C=CCOc1ccc(CN(C)Cc2nc3cc(C(F)(F)F)ccc3c(=O)[nH]2)cc1`: the result in experiment [1], in experiment [2], in experiment [3], in [4], in experiment [5] and in experiment [6] was inactive. The result in experiment [7], in experiment [8], in [9], in [10], in experiment [11] and in experiment [12] was inactive. The result in experiment [13], in experiment [14], in experiment [16] and in [17] was inactive. In addition, the potentiation in experiment [15] was 10.9% (active).

The values above are taken from PubChem BioAssay.
